# From the supplement of paper PMC10338343
# ± gives the standard deviation.
# Assays:
# [1] = test system: MILI (PIWIL2) piRISC loaded with L1MC piRNA (26 nt); assay: pre-steady-state target cleavage rate (min^-1); guide: L1MC piRNA 5'p-UAACUAAAUACUAUGCAAGCUGUAGG; higher = faster piRNA-guided slicing of the target;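 note: 1 nM active piRISC with 0.1 nM target library at 33 °C single turnover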
# In short: (§1)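 For Cleave-'n-Seq, a transcribed, DNA-blocked target RNA library […] met 1 nM active affinity-purified piRISC with one synthetic guide at 33 °C for 0–8 or 0–960 min in HEPES–potassium acetate buffer, with or without 500 nM GTSF1 partner protein. Uncleaved targets were sequenced and normalised to depth and weakly complementary targets, with three trials pooled and k3 capped at 0.0001 min^-1. A burst-and-steady-state fit supplied the pre-steady-state cleavage rate.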
# [2] = test system: EfPiwi piRISC loaded with L1MC piRNA (26 nt); assay: pre-steady-state target cleavage rate (min^-1); auxiliary factor: 500 nM Ephydatia muelleri Gtsf1; guide: L1MC piRNA 5'p-UAACUAAAUACUAUGCAAGCUGUAGG; MIWI and MILI are mouse PIWI proteins and EfPiwi is from a freshwater sponge; tags in brackets are library labels; higher = faster piRNA-guided slicing of the target
# In short: as §1
# [3] = auxiliary factor: 500 nM mouse GTSF1
# [4] = auxiliary factor: none (no GTSF1)
Sequence,"pre-steady-state target cleavage rate [1, 3]","pre-steady-state target cleavage rate [1, 4]",pre-steady-state target cleavage rate [2]
UCCUCCUACACCUUGCAUAGUAUUUAGUUA,0.237 ± 0.025,0.0085 ± 0.0022,0.0762 ± 0.025
UCCUUCUACAGCUUGCAUAGUAUUUAGUUA,0.3 ± 0.015,0.0105 ± 0.0029,0.119 ± 0.035
UCCUGGAUCAGCUAGCAUACUAUUUAGUUA,0.0859 ± 0.012,0.00444 ± 0.0019,0.00342 ± 0.0018
UCCUCCUACAGCUUGGAUAGUUUUUAGUUA,0.0664 ± 0.0092,0.00384 ± 0.0019,0.0265 ± 0.007
UCCUGCUACAGCUUGCAAAGUAAUUAGUUA,0.124 ± 0.018,0.00266 ± 0.0025,0.00362 ± 0.0019
UCCUGGAUCUGCUUGCUUAGUAUUUAGUUA,0.238 ± 0.017,0.00748 ± 0.0024,0.0931 ± 0.028
UCCUCCUACAGCUUGCAUAGUCUUUAGUUA,0.198 ± 0.023,0.00522 ± 0.0021,0.0068 ± 0.0025
UCCUGCUACAGCUUGGUUAGUAUUUAGUAA,0.148 ± 0.021,0.00357 ± 0.0022,0.00273 ± 0.0024
UCCUCCUACAGACUUGCAUAGUAUUUAGUUA,0.253 ± 0.02,0.00669 ± 0.0021,0.017 ± 0.006
UCCUGGUACAGCUUGCAUAGUAUUUAGUAUA,0.224 ± 0.031,0.00565 ± 0.0029,0.00633 ± 0.0024
UCCUGCAACAGCUAGCAUAGUAUUUAGUUA,0.289 ± 0.02,0.0104 ± 0.0028,0.0145 ± 0.004
UCCUGGUACAGCUUGCAUGGUAUUUAGUUA,0.298 ± 0.021,0.0136 ± 0.0044,0.00828 ± 0.0033
UCCUGGAUCAGCUUGCAUAGUAUUUCGUUA,0.147 ± 0.034,0.00354 ± 0.0024,0.00263 ± 0.002
UCCUGCUACAGCUUGCAUAGUAUUUUGUUA,0.168 ± 0.025,0.00464 ± 0.0019,0.00916 ± 0.0029
UCCUGCUACAGCGUGCAUAGUAUUUAGUUA,0.296 ± 0.02,0.00602 ± 0.0024,0.0101 ± 0.0026
UCCUGGAACAGCUUGCAUAGUAUUGUAGUUA,0.151 ± 0.02,0.00351 ± 0.0026,0.00741 ± 0.0027
UCCUGGAUCAGCUUGCAUUGUAAUUAGUUA,0.097 ± 0.011,0.00466 ± 0.0022,0.00179 ± 0.0017
UCCUGCUACAGCUUGUAUAGUAUUUAGUUA,0.255 ± 0.015,0.00693 ± 0.0021,0.029 ± 0.0067
UCCUCCUACAGCUACCAUAGUAUUUAGUUA,0.2 ± 0.021,0.00448 ± 0.0023,0.00393 ± 0.0021

Sequence,"pre-steady-state target cleavage rate [1, 3]","pre-steady-state target cleavage rate [1, 4]",pre-steady-state target cleavage rate [2]
UCCUGCUACAGCUGGCAUAGUAUUUAGUUA,0.293 ± 0.019,0.00759 ± 0.0024,0.00937 ± 0.0024
UCCUGGUAAAGCUUGCAUAGUAUUUAGUUA,0.183 ± 0.017,0.00996 ± 0.0023,0.00606 ± 0.002
UCCUCCUACAGCUUGCAUUGUAAUUAGUUA,0.166 ± 0.013,0.00423 ± 0.0019,0.00753 ± 0.0034
UCCUGCUACUCCUUGCAUAGUAUUUAGUUA,0.262 ± 0.015,0.0091 ± 0.0024,0.0106 ± 0.004
UCCUCCUACUGGUUGCAUAGUAUUUAGUUA,0.226 ± 0.021,0.00818 ± 0.0021,0.1 ± 0.025
UCCUCCUACACGAUGCAUAGUAUUUAGUUA,0.267 ± 0.011,0.00666 ± 0.0022,0.0593 ± 0.017
UCCUGGAUCAGGUAGCAUAGUAUUUAGUUA,0.118 ± 0.013,0.00574 ± 0.0022,0.00369 ± 0.0035
UCCUGGAUCAGCAUUGCAUAGUAUUUAGUUA,0.278 ± 0.024,0.0103 ± 0.0029,0.0605 ± 0.015
UCCUGGAUGAGCUUGCACAGUAUUUAGUUA,0.172 ± 0.014,0.00869 ± 0.0031,0.0152 ± 0.0046
UCCUCCAUACAGCUUGCAUAGUAUUUAGUUA,0.171 ± 0.021,0.00652 ± 0.002,0.00733 ± 0.0027
UCCUGGAACAGCUUGCAUAGUUUUUAGUUA,0.0586 ± 0.01,0.00493 ± 0.0022,0.00683 ± 0.0019
UCCUGGAUCGCUUGCAUAGUAUUUAGUUA,0.29 ± 0.012,0.00599 ± 0.0021,0.065 ± 0.011
UCCUGGAUGAGCUUGGAUAGUAAUUAGUUA,0.1 ± 0.02,0.00311 ± 0.0026,0.00302 ± 0.0021
UCCUGGAUGAGCCUUGCAUAGUAUUUAGUUA,0.16 ± 0.02,0.0071 ± 0.0027,0.00885 ± 0.0032
UCCUGGAUCAGCUUGGAAAGUAUUUAGUUA,0.0767 ± 0.01,0.00552 ± 0.0021,0.00365 ± 0.0033
UCCUGGUACAGCUUGCAUAGUAUUUAGUUG [g2:g24:cont:t1G],0.218 ± 0.018,0.00995 ± 0.003,0.0182 ± 0.0065
UCCUGGGACAGCUUGCAUAGUAUUUAGUUA,0.231 ± 0.024,0.0138 ± 0.0034,0.0163 ± 0.0059
UCCUGCUACAGGAUGCAUAGUAUUUAGUUA,0.271 ± 0.0083,0.00941 ± 0.0024,0.0191 ± 0.0043
